Records with an inconclusive call do not appear. Active and inactive are the calls of the source. Unless noted, the call rests on the fitted dose curve; in most records, active means well fitted curve in the direction sought with a large enough effect in the repeat runs; inconclusive means weak or mixed curves; inactive means no such curve, though single readings can be large; an effect the other way counts as inactive or inconclusive.
Tests used:
[1] = qHTS assay to identify small molecule antagonists of the glucocorticoid receptor (GR) signaling pathway - cell viability counter screen (AID 720693); further: nearly all actives have a fitted effect of over 55% in size
[2] = qHTS assay for identifying genotoxic compounds that show differential cytotoxicity against isogenic chicken DT40 cell lines with known DNA damage response pathways - wild type cell line (AID 743012); further: nearly all actives have a fitted effect of over 60% in size; further: potency means the concentration at half of the fitted maximal effect
Method in brief: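 Luminescent ATP viability signal (CellTiter-Glo, 30 min RT) recorded after wild type DT40 cells were incubated with compounds for 40 h at 37 C/5% CO2.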

[3] = qHTS assay for identifying genotoxic compounds that show differential cytotoxicity against isogenic chicken DT40 cell lines with known DNA damage response pathways - Rev3 mutant cell line (AID 743014); further: nearly all actives have a fitted effect of over 55% in size; further: potency means the concentration at half of the fitted maximal effect
[4] = qHTS assay for identifying genotoxic compounds that show differential cytotoxicity against isogenic chicken DT40 cell lines with known DNA damage response pathways - Rad54/Ku70 mutant cell line (AID 743015); further: nearly all actives have a fitted effect of over 60% in size; further: potency means the concentration at half of the fitted maximal effect
[5] = qHTS assay to identify small molecule antagonists of the androgen receptor (AR) signaling pathway - cell viability counter screen (AID 743033; further: nearly all actives have a fitted effect of over 45% in size)
[6] = qHTS assay to identify small molecule antagonists of the androgen receptor (AR) signaling pathway using the MDA cell line - cell viability counter screen (AID 743041; further: nearly all actives have a fitted effect of over 45% in size)
Method in brief: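 Viability read by CellTiter-Fluor fluorescence in the same wells as the antagonist screen, added after 15.5 h of a 16 h, 37C exposure. Human breast carcinoma MDA-kb2 AR-luc cells, compounds co-dosed with agonist R1881.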

[7] = target: Androgen receptor (Homo sapiens) (UniProt P10275); test: qHTS assay to identify small molecule antagonists of the androgen receptor (AR) signaling pathway (AID 743035; active means well fitted inhibition curve with a large enough effect in the signal ratio in the repeat runs, not every such curve was filed as active; the % refers to the signal ratio)
Chain of Androgen receptor (Homo sapiens) (P10275 whole entry, looked up): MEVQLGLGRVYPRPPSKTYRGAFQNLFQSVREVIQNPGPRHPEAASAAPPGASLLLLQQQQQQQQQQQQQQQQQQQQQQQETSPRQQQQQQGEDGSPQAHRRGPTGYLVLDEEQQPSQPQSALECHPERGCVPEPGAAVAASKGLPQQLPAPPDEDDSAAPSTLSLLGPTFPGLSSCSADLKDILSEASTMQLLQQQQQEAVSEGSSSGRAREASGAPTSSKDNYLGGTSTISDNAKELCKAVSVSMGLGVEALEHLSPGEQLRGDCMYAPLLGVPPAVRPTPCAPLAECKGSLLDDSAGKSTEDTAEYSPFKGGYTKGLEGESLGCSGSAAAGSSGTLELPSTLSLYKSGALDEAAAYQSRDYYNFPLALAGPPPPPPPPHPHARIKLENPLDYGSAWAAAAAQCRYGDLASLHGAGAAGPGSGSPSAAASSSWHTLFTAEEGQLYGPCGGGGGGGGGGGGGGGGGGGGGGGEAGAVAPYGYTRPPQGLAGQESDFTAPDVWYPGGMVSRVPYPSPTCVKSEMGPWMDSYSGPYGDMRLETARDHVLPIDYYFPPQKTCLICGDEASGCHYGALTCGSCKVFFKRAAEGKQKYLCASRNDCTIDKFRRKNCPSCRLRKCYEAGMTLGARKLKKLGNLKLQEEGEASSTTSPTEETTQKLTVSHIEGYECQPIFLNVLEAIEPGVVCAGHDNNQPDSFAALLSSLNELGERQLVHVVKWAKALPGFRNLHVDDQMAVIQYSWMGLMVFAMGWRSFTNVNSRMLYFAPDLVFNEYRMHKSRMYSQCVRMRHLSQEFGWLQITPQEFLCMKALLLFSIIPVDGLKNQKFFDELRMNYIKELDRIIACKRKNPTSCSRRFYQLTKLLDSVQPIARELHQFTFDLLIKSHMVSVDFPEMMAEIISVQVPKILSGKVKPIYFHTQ
Method in brief: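 Quantitative HTS of the Tox21 10K library used HEK293 AR-UAS-bla cells stimulated with R1881 alongside compound for 16 h at 37C, followed by beta-lactamase FRET detection (LiveBLAzer B/G, 2 h, RT).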

[8] = target: Androgen receptor (Homo sapiens) (UniProt P10275); test: qHTS assay to identify small molecule agonists of the androgen receptor (AR) signaling pathway (AID 743036; active means well fitted activation curve with a large enough effect in the signal ratio in the repeat runs, with a control signal flat, not every such curve was filed as active; the % refers to the signal ratio)
Method in brief: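 In this Tox21 qHTS, 2,000 HEK293 AR-bla cells per well were incubated with compounds for 16 h at 37C and 5% CO2. Fluorescence intensity was recorded 2 h after adding LiveBLAzer B/G FRET substrate at room temperature.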

[9] = target: Androgen receptor (Homo sapiens) (UniProt P10275); test: qHTS assay to identify small molecule agonists of the androgen receptor (AR) signaling pathway using the MDA cell line (AID 743040; further: nearly all actives have a fitted effect of over 20% in size; further: potency means the concentration at half of the fitted maximal effect)
Method in brief: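 Luciferase agonist assay: 16 h compound exposure at 37C without CO2 in MDA-kb2 AR-luc cells, whose MMTV promoter responds to both AR and GR. Luminescence measured after 30 min room-temperature incubation with ONE-Glo.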

[10] = target: Androgen receptor (Homo sapiens) (UniProt P10275); test: qHTS assay to identify small molecule antagonists of the androgen receptor (AR) signaling pathway using the MDA cell line (AID 743042; further: nearly all actives have a fitted effect of over 55% in size)
Method in brief: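 Antagonist mode: compounds plus R1881 agonist added to MDA-kb2 AR-luc cells, incubated 16 h at 37C. Luciferase reporter luminescence quantified, with multiplexed CellTiter-Fluor readout for cell viability.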

Measured: Potency

CC(O)C1CCCCC1 (configuration not stated)
inactive: [1] | [2] | [3] | [4] | [5] | [6]

CC(C)(C)c1cc(CO)cc(C(C)(C)C)c1O
inactive: [1]
active: [2] 31.2 µM | [3] 27.8 µM | [4] 22.1 µM

Cc1ccc(O)c([C@H](CCN(C(C)C)C(C)C)c2ccccc2)c1
inactive: [1]
active: [2] 26.6 µM

CCCCCCCCCO
inactive: [1]

FC(F)(F)C(F)(F)C(F)(F)C(F)(F)C(F)(F)C(F)(F)CCI
inactive: [1] | [2] | [3] | [4] | [5]

CC(Cc1cccc(C(F)(F)F)c1)NCCOC(=O)c1ccccc1 (configuration not stated)
active: [2] 18.8 µM | [3] 23.7 µM | [4] 26.6 µM
inactive: [1]

O=C(Cl)c1c(Cl)cccc1Cl
inactive: [1] | [2] | [3] | [4] | [5]

CCCCCCCC/C=C\CCCCCCCC(N)=O
inactive: [1] | [2] | [3] | [4] | [5] | [7] | [8] | [9] | [6] | [10]

c1ccc(OCc2ccc(CCCN3CCOCC3)cc2)cc1
active: [2] 0.531 µM | [3] 0.168 µM | [4] 0.596 µM
inactive: [1] | [5] | [8] | [9]

O=C(O)/C=C/c1cnc[nH]1
inactive: [1] | [2] | [3] | [4] | [5]

Nc1ccc(C(=O)Nc2ccccc2N)cc1
inactive: [1] | [5] | [6]
active: [2] 1.5 µM | [3] 0.422 µM | [4] 1.88 µM | [9] 10.6 µM

CCCCCC/C=C/C=O
inactive: [1] | [2] | [3] | [4] | [5] | [7]
